# Measurements published in PubChem BioAssay (Tox21).
# Inconclusive results are not listed. A call without a number means that no potency is given here. A number with no mark means an inactive call. The source made the active and inactive calls. Unless noted, calls come from the whole dose curve; as a rule, active = well fitted curve in the direction sought with a large enough effect in the repeat runs; inconclusive = weak or mixed curves; inactive = no such curve, though single readings can be large; an effect the other way counts as inactive or inconclusive.
# Tests used:
# [1] = qHTS assay to identify aromatase inhibitors - cell viability counter screen (AID 743084); details: MCF-7 aro ERE viability, CellTiter-Fluor, 24 h; series mostly up to 70.3 µM;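 note: cells stimulated with testosterone during compound exposure; nearly all actives have a fitted effect of over 55% in size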; note: potency is the fitted concentration of half-maximal effect
# [2] = qHTS assay to identify small molecule that activate the aryl hydrocarbon receptor (AhR) signaling pathway - cell viability counter screen (AID 743086); details: HepG2-AhR-luc viability, CellTiter-Fluor, 24 h; series mostly up to 70.3 µM;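 note: HepG2 liver cells carrying the AhR DRE luciferase reporter; nearly all actives have a fitted effect of over 45% in size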
# Method in brief: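 HepG2-AhR-luc (HG2L7.5c1) cells, 4000/well, treated 24 h at 37 C with compound; viability measured as CellTiter-Fluor fluorescence after 30 min in the same wells as the luciferase read.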
# [3] = molecular target: Peroxisome proliferator-activated receptor gamma (Homo sapiens) (UniProt P37231); assay: qHTS assay to identify small molecule agonists of the peroxisome proliferator-activated receptor gamma (PPARg) signaling pathway (AID 743094; active = well fitted activation curve with a large enough effect in the signal ratio in the repeat runs, not every such curve was filed as active; the % refers to the signal ratio); details: HEK293H PPARg-UAS-bla, beta-lactamase FRET ratio, 17 h; series mostly up to 57 µM
# Sequence of Peroxisome proliferator-activated receptor gamma (Homo sapiens) (P37231 whole entry, looked up): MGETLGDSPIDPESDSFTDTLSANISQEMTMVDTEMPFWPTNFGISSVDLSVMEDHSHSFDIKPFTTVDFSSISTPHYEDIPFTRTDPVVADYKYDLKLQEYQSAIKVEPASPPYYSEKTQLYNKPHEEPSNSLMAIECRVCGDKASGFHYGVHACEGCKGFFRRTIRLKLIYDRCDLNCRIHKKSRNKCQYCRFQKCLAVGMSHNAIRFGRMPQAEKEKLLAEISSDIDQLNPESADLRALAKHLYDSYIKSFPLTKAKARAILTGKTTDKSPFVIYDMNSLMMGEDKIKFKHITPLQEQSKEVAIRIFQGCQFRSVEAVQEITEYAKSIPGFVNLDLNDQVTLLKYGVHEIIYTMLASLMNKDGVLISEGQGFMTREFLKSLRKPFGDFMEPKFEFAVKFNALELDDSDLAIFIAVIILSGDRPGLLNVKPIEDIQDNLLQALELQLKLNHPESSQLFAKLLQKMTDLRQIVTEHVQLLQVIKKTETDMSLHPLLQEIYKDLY
# Method in brief: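 Fluorescence-based beta-lactamase readout in HEK293H PPARg UAS-bla cells after 17 h compound exposure (37C) and 1 h B/G FRET substrate incubation at room temperature.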
# [4] = molecular target: Peroxisome proliferator-activated receptor gamma (Homo sapiens) (UniProt P37231); assay: qHTS assay to identify small molecule antagonists of the peroxisome proliferator-activated receptor gamma (PPARg) signaling pathway (AID 743191; calls by dose curve; note: nearly all actives have a fitted effect of over 30% in size); details: HEK293H PPARg-UAS-bla, beta-lactamase ratio, antagonist, 17 h; series mostly up to 62.6 µM
# Method in brief: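 GeneBLAzer PPARg UAS-bla HEK293H cells, 5 h post-plating, exposed to compounds 17 h at 37C. LiveBLAzer B/G FRET substrate added for 1 h at room temperature; beta-lactamase reporter read by fluorescence intensity.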
# [5] = qHTS assay to identify small molecule antagonists of the peroxisome proliferator-activated receptor gamma (PPARg) signaling pathway - cell viability counter screen (AID 743194); details: PPARg-bla HEK293H viability, CellTiter-Glo luminescence, 17 h, co-treated with 50 nM rosiglitazone; series mostly up to 62.6 µM; note: nearly all actives have a fitted effect of over 55% in size
# Method in brief: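 Cytotoxicity counter screen in PPARg-bla HEK293H cells, same wells as reporter assay. Compounds plus 50 nM rosiglitazone (final) for 17 h at 37 C, then viability read by CellTiter-Glo luminescence.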
# [6] = qHTS assay for small molecule agonists of the antioxidant response element (ARE) signaling pathway - cell viability counter screen (AID 743203; calls by dose curve; note: nearly all actives have a fitted effect of over 55% in size; note: potency is the fitted concentration of half-maximal effect); details: ARE-bla HepG2 viability, CellTiter-Glo luminescence, 16 h; series mostly up to 73.3 µM
# Method in brief: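 Parallel cytotoxicity read-out for the ARE-bla screen: HepG2 reporter cells, 16 hrs with compounds, then CellTiter-Glo luminescence.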
# [7] = qHTS assay for small molecule activators of the heat shock response signaling pathway - cell viability counter screen (AID 743209); details: HSE-bla HeLa viability, CellTiter-Glo luminescence, 5 h; series mostly up to 62.6 µM; note: nearly all actives have a fitted effect of over 50% in size; note: potency is the fitted concentration of half-maximal effect
# Method in brief: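 To flag cytotoxic compounds, HSE-bla HeLa cells plated at 1500 cells/well were dosed for 5 h at 37 C, followed by the reporter FRET read and then CellTiter-Glo, with luminescence recorded 30 min after reagent addition.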
# [8] = qHTS assay for small molecule activators of the heat shock response signaling pathway (AID 743210; active = well fitted activation curve with a large enough effect in the signal ratio in the repeat runs, with a control signal flat, not every such curve was filed as active; the % refers to the signal ratio;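 note: HeLa cells with beta-lactamase reporter driven by heat shock elements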); details: HeLa HSE-bla reporter, beta-lactamase ratio, 5 h; series mostly up to 62.6 µM
# Method in brief: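 Beta-lactamase reporter read-out: FRET substrate fluorescence after 2.5 h at RT, following 5 h compound treatment at 37 C of HeLa cells carrying HSE-driven bla reporter; quantitative HTS format.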
# [9] = qHTS assay to identify small molecule agonists of the peroxisome proliferator-activated receptor delta (PPARd) signaling pathway - cell viability counter screen (AID 743211); details: PPARd-bla HEK293H viability, CellTiter-Glo luminescence, 17 h; series mostly up to 62.6 µM; note: nearly all actives have a fitted effect of over 55% in size; note: potency is the fitted concentration of half-maximal effect
# Method in brief: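 In the same wells used for beta-lactamase reporter measurement, cytotoxicity is scored by CellTiter-Glo. HEK293H PPARd-bla cells receive compound for 17 h at 37C following a 5 h settling period.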
# [10] = molecular target: Peroxisome proliferator-activated receptor delta (Homo sapiens) (UniProt Q03181); assay: qHTS assay to identify small molecule agonists of the peroxisome proliferator-activated receptor delta (PPARd) signaling pathway (AID 743212; calls by dose curve); details: HEK293H PPARd-UAS-bla, beta-lactamase FRET ratio, 17 h; series mostly up to 62.6 µM
# Sequence of Peroxisome proliferator-activated receptor delta (Homo sapiens) (Q03181 whole entry, looked up): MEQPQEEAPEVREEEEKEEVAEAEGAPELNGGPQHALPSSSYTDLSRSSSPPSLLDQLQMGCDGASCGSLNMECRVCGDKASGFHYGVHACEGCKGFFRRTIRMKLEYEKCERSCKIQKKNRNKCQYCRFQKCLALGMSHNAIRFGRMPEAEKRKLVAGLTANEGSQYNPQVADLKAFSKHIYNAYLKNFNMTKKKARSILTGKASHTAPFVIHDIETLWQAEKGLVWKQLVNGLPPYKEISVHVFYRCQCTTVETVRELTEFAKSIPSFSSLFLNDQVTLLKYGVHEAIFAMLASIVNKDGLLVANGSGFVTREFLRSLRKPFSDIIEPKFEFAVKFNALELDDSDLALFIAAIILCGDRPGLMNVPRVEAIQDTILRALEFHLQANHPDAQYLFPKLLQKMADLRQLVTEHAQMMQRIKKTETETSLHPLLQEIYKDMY
# Method in brief: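 Read-out: beta-lactamase FRET fluorescence after 2 h room-temperature incubation with LiveBLAzer B/G substrate. Cells were HEK293H carrying a UAS-bla reporter for PPARd, treated at 37 C with DMSO-dissolved compounds.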
# [11] = qHTS assay to identify small molecule antagonists of the peroxisome proliferator-activated receptor delta (PPARd) signaling pathway - cell viability counter screen (AID 743213); details: PPARd-bla HEK293H viability, CellTiter-Glo luminescence, 17 h; series mostly up to 62 µM; note: nearly all actives have a fitted effect of over 50% in size
# Method in brief: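 PPARd-bla HEK293H cells (3000/well) got compound plus 300 nM L165041 agonist for 17 h at 37 C. Viability in the same wells came from CellTiter-Glo luminescence after 30 min at room temperature.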
# [12] = molecular target: Peroxisome proliferator-activated receptor delta (Homo sapiens) (UniProt Q03181); assay: qHTS assay to identify small molecule antagonists of the peroxisome proliferator-activated receptor delta (PPARd) signaling pathway (AID 743215; active = well fitted inhibition curve with a large enough effect in the signal ratio in the repeat runs, not every such curve was filed as active; the % refers to the signal ratio;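 note: cells stimulated with agonist L165041 at 300 nM final during compound exposure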); details: HEK293H PPARd-UAS-bla, beta-lactamase FRET ratio, antagonist, 17 h; series mostly up to 62 µM
# Method in brief: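 Screen format: qHTS, antagonist mode. HEK293H PPARd-bla cells received compound and 300 nM L165041 (final), 17 h, 37 C. Beta-lactamase detected via FRET substrate fluorescence, 2 h, room temperature.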
# [13] = qHTS assay to identify small molecule agonists of the farnesoid-X-receptor (FXR) signaling pathway - cell viability counter screen (AID 743218); details: FXR-bla HEK293T viability, CellTiter-Glo luminescence, 16 h; series mostly up to 62.6 µM; note: nearly all actives have a fitted effect of over 45% in size
# Method in brief: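 Same-well cytotoxicity check on FXR-UAS-bla HEK 293T cells: 5 h attachment, 16 h compound at 37 C, CellTiter-Glo luminescence read at room temperature after 30 min.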
# [14] = qHTS assay to identify small molecule antagonists of the farnesoid-X-receptor (FXR) signaling pathway - cell viability counter screen (AID 743221; active = well fitted cell-killing curve with a large enough effect in the repeat runs, not every such curve was filed as active; note: nearly all actives have a fitted effect of over 50% in size); details: FXR-bla HEK293T viability, CellTiter-Glo luminescence, 16 h; series mostly up to 62.6 µM
# Method in brief: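 Here viability was scored by luminescence after CellTiter-Glo addition to wells already read for beta-lactamase. Prior treatment: compound plus CDCA (50 uM final), 16 h, 37 C, HEK 293T FXR-bla cells.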
# [15] = molecular target: Vitamin D3 receptor (Homo sapiens) (UniProt P11473); assay: qHTS assay to identify small molecule agonists of the vitamin D receptor (VDR) signaling pathway (AID 743222; calls by dose curve); details: HEK293T VDR-UAS-bla, beta-lactamase FRET ratio, 16 h; series mostly up to 63.5 µM
# Sequence of Vitamin D3 receptor (Homo sapiens) (P11473 whole entry, looked up): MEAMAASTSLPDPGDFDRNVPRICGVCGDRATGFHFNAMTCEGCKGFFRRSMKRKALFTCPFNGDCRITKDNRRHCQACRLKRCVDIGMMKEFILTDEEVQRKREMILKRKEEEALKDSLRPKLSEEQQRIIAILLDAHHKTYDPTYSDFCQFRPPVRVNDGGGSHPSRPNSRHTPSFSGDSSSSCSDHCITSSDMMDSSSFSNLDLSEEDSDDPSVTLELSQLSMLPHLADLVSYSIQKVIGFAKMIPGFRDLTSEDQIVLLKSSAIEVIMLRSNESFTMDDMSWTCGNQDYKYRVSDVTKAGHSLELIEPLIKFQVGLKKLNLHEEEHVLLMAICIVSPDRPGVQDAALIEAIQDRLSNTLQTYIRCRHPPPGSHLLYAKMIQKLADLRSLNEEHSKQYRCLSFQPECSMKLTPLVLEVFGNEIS
# Method in brief: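 Using LiveBLAzer B/G FRET detection, agonism was scored in VDR-bla cells exposed overnight (16 h, 37C) to DMSO-dissolved compounds; substrate incubation was 2 h at room temperature.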
# [16] = molecular target: Vitamin D3 receptor (Homo sapiens) (UniProt P11473); assay: qHTS assay to identify small molecule antagonists of the vitamin D receptor (VDR) signaling pathway (AID 743223; active = well fitted inhibition curve with a large enough effect in the signal ratio in the repeat runs, not every such curve was filed as active; the % refers to the signal ratio); details: VDR-UAS-bla HEK293T, beta-lactamase FRET ratio, 16 h; series mostly up to 61 µM
# Method in brief: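 Inhibition of agonist-driven VDR signalling is scored in VDR-bla cells: 3 nM final 1alpha,25-dihydroxyvitamin D3 plus compound, 16 h at 37C, then beta-lactamase detection by FRET substrate fluorescence after 2 h.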
# [17] = molecular target: Aryl hydrocarbon receptor (Homo sapiens) (UniProt P35869); assay: qHTS assay to identify small molecule that activate the aryl hydrocarbon receptor (AhR) signaling pathway (AID 743085); details: HepG2 AhR-luc (HG2L7.5c1), luciferase, 24 h; series mostly up to 70.3 µM;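 note: HG2L7.5c1 human HepG2 liver cells with stably integrated DRE-driven firefly reporter; nearly all actives have a fitted effect of over 15% in size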
# Sequence of Aryl hydrocarbon receptor (Homo sapiens) (P35869 whole entry, looked up): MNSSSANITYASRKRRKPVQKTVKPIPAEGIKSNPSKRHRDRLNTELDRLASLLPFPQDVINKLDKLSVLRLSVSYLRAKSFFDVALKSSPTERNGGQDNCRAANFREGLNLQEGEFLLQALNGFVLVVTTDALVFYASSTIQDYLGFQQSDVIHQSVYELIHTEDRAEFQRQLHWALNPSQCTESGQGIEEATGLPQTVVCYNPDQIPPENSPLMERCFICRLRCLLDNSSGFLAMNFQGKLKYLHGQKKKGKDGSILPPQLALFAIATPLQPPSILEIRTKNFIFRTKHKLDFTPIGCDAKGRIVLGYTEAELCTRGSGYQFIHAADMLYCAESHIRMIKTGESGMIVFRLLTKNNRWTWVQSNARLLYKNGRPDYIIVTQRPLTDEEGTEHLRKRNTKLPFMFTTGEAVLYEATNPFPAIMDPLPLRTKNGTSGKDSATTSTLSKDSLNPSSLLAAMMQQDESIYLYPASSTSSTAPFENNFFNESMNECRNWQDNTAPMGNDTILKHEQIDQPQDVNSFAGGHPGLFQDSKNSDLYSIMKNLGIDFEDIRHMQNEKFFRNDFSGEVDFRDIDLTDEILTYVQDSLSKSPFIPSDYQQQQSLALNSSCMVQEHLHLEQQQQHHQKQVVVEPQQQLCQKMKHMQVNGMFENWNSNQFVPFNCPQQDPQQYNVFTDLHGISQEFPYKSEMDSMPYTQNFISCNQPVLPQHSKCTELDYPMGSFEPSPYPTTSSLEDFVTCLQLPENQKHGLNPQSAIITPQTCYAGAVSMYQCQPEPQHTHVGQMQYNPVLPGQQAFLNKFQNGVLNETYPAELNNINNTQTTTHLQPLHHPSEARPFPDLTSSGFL
# Method in brief: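 Stably transfected human liver carcinoma cells (HG2L7.5c1; 20 DRE-firefly luciferase) were incubated 5 h, dosed, and kept 24 h at 37C. Agonism was scored from increased luciferase luminescence.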
# [18] = molecular target: Bile acid receptor (Homo sapiens) (UniProt Q96RI1); assay: qHTS assay to identify small molecule antagonists of the farnesoid-X-receptor (FXR) signaling pathway (AID 743217; active = well fitted inhibition curve with a large enough effect in the signal ratio in the repeat runs, not every such curve was filed as active; the % refers to the signal ratio); details: HEK293T FXR-UAS-bla, beta-lactamase ratio, CDCA-stimulated, 16 h; series mostly up to 62.6 µM
# Sequence of Bile acid receptor (Homo sapiens) (Q96RI1 whole entry, looked up): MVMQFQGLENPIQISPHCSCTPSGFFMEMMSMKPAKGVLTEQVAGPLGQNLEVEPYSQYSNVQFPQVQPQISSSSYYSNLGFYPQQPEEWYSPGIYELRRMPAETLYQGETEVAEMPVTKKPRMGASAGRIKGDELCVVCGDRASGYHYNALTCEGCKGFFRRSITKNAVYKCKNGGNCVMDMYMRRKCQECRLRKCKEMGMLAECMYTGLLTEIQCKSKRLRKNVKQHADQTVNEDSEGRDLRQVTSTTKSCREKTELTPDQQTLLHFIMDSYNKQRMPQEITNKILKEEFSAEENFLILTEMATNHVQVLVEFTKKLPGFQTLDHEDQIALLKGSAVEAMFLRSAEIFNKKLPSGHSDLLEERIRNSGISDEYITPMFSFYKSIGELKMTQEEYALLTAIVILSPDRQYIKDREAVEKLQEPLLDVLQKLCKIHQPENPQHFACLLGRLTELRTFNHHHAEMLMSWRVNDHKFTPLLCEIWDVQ
# Method in brief: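 Quantitative HTS, beta-lactamase reporter format: FXR-UAS-bla HEK 293T cells co-treated 16 h at 37 °C with compounds and 50 uM final chenodeoxycholic acid, then read by B/G FRET fluorescence.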
# [19] = qHTS assay for small molecule agonists of the antioxidant response element (ARE) signaling pathway (AID 743202; active = well fitted activation curve with a large enough effect in the signal ratio in the repeat runs, not every such curve was filed as active; the % refers to the signal ratio); details: HepG2 ARE-bla reporter, beta-lactamase FRET, 16 h; series mostly up to 73.3 µM
# Method in brief: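 HepG2 ARE-bla reporter line, 2,000 cells/well; 5 h preincubation 37 C/5% CO2; compound (DMSO) 16 h 37 C; B/G FRET substrate 2 h RT; fluorescence intensity.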
# [20] = molecular target: Bile acid receptor (Homo sapiens) (UniProt Q96RI1); assay: qHTS assay to identify small molecule agonists of the farnesoid-X-receptor (FXR) signaling pathway (AID 743220; active = well fitted activation curve with a large enough effect in the signal ratio in the repeat runs, not every such curve was filed as active; the % refers to the signal ratio); details: HEK293T FXR-UAS-bla, beta-lactamase FRET ratio, 16 h; series mostly up to 62.6 µM
# Method in brief: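 FXR-UAS-bla HEK 293T cells carrying a UAS-driven beta-lactamase reporter were plated for 5 h at 37C/5% CO2, then exposed to DMSO-dissolved Tox21 10K compounds for 16 h at 37C. A LiveBLAzer B/G FRET substrate was loaded for 2 h at room temperature before fluorescence reading.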
Structure (SMILES),Potency [1],Potency [2],Potency [3],Potency [4],Potency [5],Potency [6],Potency [7],outcome [8],Potency [9],outcome [10],Potency [11],outcome [12],Potency [13],Potency [14],outcome [15],Potency [16],Potency [17],outcome [18],Potency [19],outcome [20]
c1ccc(OCc2ccc(CCCN3CCOCC3)cc2)cc1,inactive,inactive,inactive,inactive,inactive,inactive,inactive,inactive,inactive,inactive,inactive,inactive,inactive,inactive,inactive,inactive,–,–,–,–
O=C(O)c1cccc(N(Cc2cccnc2)c2ccc(OC(F)F)c(OC(F)F)c2)c1,inactive,inactive,–,–,inactive,inactive,–,inactive,inactive,–,inactive,inactive,inactive,inactive,–,–,inactive,–,–,–
CCCCCCc1ccc(N)cc1,inactive,inactive,–,–,inactive,–,inactive,inactive,inactive,–,inactive,inactive,–,inactive,inactive,inactive,inactive,inactive,–,–
CC1(C)[C@H]2CC[C@]1(C)[C@H](O)C2,inactive,inactive,–,–,inactive,–,inactive,inactive,inactive,inactive,–,–,inactive,inactive,–,–,inactive,–,inactive,–
CC(C)(C)C1CCCCC1O (stereo unspecified),inactive,inactive,inactive,inactive,inactive,inactive,inactive,inactive,inactive,inactive,inactive,inactive,inactive,inactive,inactive,inactive,–,inactive,inactive,inactive
CCOc1cc(OCC)c(C(=O)CCC(=O)O)cc1OCC,inactive,inactive,–,–,inactive,–,inactive,inactive,inactive,–,inactive,inactive,inactive,inactive,–,–,inactive,–,–,–
Nc1nc(N)c2nc(CNc3ccc(C(=O)N[C@@H](CCC(=O)O)C(=O)O)cc3)cnc2n1,inactive,inactive,–,–,–,0.0051 µM (active),inactive,–,–,–,–,–,–,–,–,–,inactive,–,–,–
CCCCCCCCCCCCCCCBr,inactive,inactive,inactive,inactive,inactive,inactive,inactive,inactive,inactive,–,inactive,inactive,inactive,inactive,inactive,–,–,inactive,inactive,inactive
O=C(O)C1CCC(C(=O)O)CC1 (stereo unspecified),inactive,inactive,inactive,inactive,inactive,inactive,inactive,inactive,inactive,–,inactive,–,inactive,–,inactive,inactive,–,–,inactive,inactive
C=CC(=O)OCC(C)OCC(C)OCC(C)OC(=O)C=C (stereo unspecified),48.6 µM (active),inactive,–,–,inactive,inactive,15.5 µM (active),–,49 µM (active),–,–,–,–,inactive,–,–,inactive,–,–,–
Oc1ccc(C(O)CNCCCCCCNCC(O)c2ccc(O)c(O)c2)cc1O (stereo unspecified),21.1 µM (active),–,–,inactive,inactive,inactive,inactive,–,inactive,inactive,inactive,–,inactive,inactive,inactive,inactive,inactive,–,–,–
CC(C(=O)O)c1ccc(-c2ccccc2)c(F)c1 (stereo unspecified),inactive,inactive,–,–,inactive,inactive,–,inactive,inactive,–,inactive,inactive,inactive,inactive,inactive,inactive,inactive,–,–,–
C[C@@H](C1=C(CCN(C)C)Cc2ccccc21)c1ccccn1,inactive,inactive,–,–,inactive,inactive,inactive,inactive,inactive,–,inactive,inactive,–,inactive,inactive,inactive,inactive,inactive,–,inactive
Cc1cccc(C(C)(C)C)c1O,inactive,inactive,inactive,inactive,inactive,inactive,inactive,inactive,inactive,–,inactive,–,inactive,inactive,inactive,inactive,–,–,inactive,–
CN(C)C/C=C(/c1ccc(Br)cc1)c1cccnc1,inactive,–,inactive,inactive,inactive,inactive,inactive,–,–,–,inactive,–,inactive,inactive,inactive,inactive,inactive,–,inactive,–
CC(=O)OC/C=C/c1ccccc1,inactive,inactive,inactive,inactive,inactive,inactive,inactive,inactive,inactive,inactive,inactive,inactive,–,inactive,inactive,inactive,–,inactive,inactive,inactive
CC(=O)OCCc1ccccc1,inactive,inactive,inactive,inactive,inactive,inactive,–,inactive,inactive,–,–,–,inactive,inactive,inactive,inactive,–,–,inactive,–
O=C(c1ccc(O)cc1)c1ccc(O)cc1,inactive,inactive,inactive,inactive,inactive,–,inactive,inactive,inactive,inactive,–,–,inactive,inactive,inactive,–,–,–,inactive,–
C=CCCCCCC,inactive,inactive,inactive,inactive,inactive,inactive,–,–,inactive,–,inactive,–,inactive,–,–,–,–,inactive,inactive,inactive
